Values joined by “and” are separate entries in the source; they are usually repeats but may differ in a detail not shown here. Equal entries are not always repeated. The panel holds about 83,000 compounds, 20% with a hit somewhere; the sample as a whole holds those more often.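 Percent growth is the endpoint: 0 to 100 indicates growth inhibition (40 means 60% inhibition), 0 means no net growth, and negative values indicate cell death.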 Values without a mark were called inactive. Active and inactive are the calls of the source. How the source made its calls: active means growth percent below 10; inactive means the rest.
Tested on: MDA-MB-468 breast
Experiment: NCI-60 one-dose screen, 48 h (100 = growth as untreated, 0 = no growth, -100 = all killed)
Conditions: 10 µM unless noted

SMILES	growth
Nc1nc(N)c2[nH]cnc2n1	69.9%
COc1cc(NC(=O)c2sc3nc4c(cc3c2N)C(O)CCC4)cc(OC)c1 (stereo not given)	54%
COc1cc(NCCCCCN=C(N)NC(N)=NC(C)C)c2ncccc2c1	-63.5% (active)
COc1cc(OC)cc(-c2ccc(-c3ccc(C(=N)N)cn3)s2)c1	64.4%
C=C1c2nc3ccccc3n2C=C(c2ccc(Cl)cc2)N1Cc1ccccc1	59.1%
O=C(O)c1ccccc1Oc1cc(-c2ccco2)nc(OCCBr)n1	119%
CCC(C)C1(C2CCCC2)NC(=O)NC1=O (stereo not given)	115% and 121%
CC(c1ccccc1)N1CSc2nc3ncncc3n2C1 (stereo not given)	-0.761% (active)
CC(C)(O)c1cncc(-c2ccc3ncnc(N4CCc5cc(F)c(Cl)cc54)c3c2)c1	-36% (active)
Cc1nn(-c2cc(=O)[nH]c3ccc(Cl)cc23)c(N)c1C#N	111%
Fc1ccc(Nc2ccc3c(OCCCN4CCOCC4)cccc3n2)cc1F	46.3%
CC(=O)N1N=C(c2ccc(Nc3nc(Nc4ccc(F)cc4)nc(Nc4ccc(Cl)cc4)n3)cc2)CC1c1ccc(N(C)C)cc1 (stereo not given)	56.2%
CC1=C/C(=C(\c2ccc(N(C)C)cc2)c2ccc([N+](C)(C)C)cc2)C=CC1=[N+](C)C	70.6%
Cc1nc([P+](c2ccccc2)(c2ccccc2)c2ccccc2)c(N2CCCCC2)o1	0.108% (active)
Nc1nc(N)c2c(n1)NC(c1ccc(C(F)(F)F)cc1)CC(c1ccc(Nc3nc(NCCO)nc(N4CCOCC4)n3)cc1)=N2 (stereo not given)	68.3%
CC(=O)N(N=O)c1ccc([N+](=O)[O-])cc1Cl	29.7%
COc1cc(-c2cc(=O)oc3cc(O)ccc23)cc(OC)c1OC	74.2%
C=C[C@@H]1C[C@@H]2Cc3ccccc3N1O2	97.8%
CC1COCC(C)N1C1=C(Cl)C(=O)c2ccccc2C1=O (stereo not given)	-92% (active)
COc1cccc(C(=O)NNc2nc(Cl)nc(Cl)n2)c1	102%

SMILES	growth
COC1=CC(c2ccc[nH]2)=N/C1=C\c1[nH]c(C)c(C(=O)CCCCC(=O)NC(C)(C)C)c1C	33.9%
NC(=O)c1cccc(N2Cc3ccccc3OC3=C2C(=O)c2c(O)ccc(O)c2C3=O)c1	-21.4% (active)
COc1ccc(OC)c(-c2cc(-c3ccc(Cl)cc3)c3c(N)c(C(=O)c4ccc(Cl)cc4)sc3n2)c1	117%
COc1cccc(Nc2ccnc3[nH]c4ccc([N+](=O)[O-])cc4c23)c1	23.1%
O=C(NOCCO)c1ccc2cncn2c1Nc1ccc(I)cc1F	107%
NCCCNc1nc2ccccc2c2c(=O)c3cc(F)ccc3sc12	1.26% (active)
CC(=O)OC/C(C)=C\CC(C)COC(C)=O (stereo not given)	98.5%
CN1C(=O)[C@H]2c3c1cccc3[C@@]13NC(=O)O[C@H]1[C@H](CCC3(C)C)C2(C)C	78.6%
O=C(/C=C/C12c3ccccc3C(c3ccccc31)C1C(=O)N(c3ccccc3)C(=O)C12)c1ccc(Cl)cc1 (stereo not given)	3.08% (active)
CCN(CC)CCOc1ccc2c(-c3ccccc3)c(-c3ccc(OC)cc3)c(=O)oc2c1	44.5%
CN(C)CCCNC(=O)C(c1ccccc1)c1ccccc1	111%
Cc1ccc(S(=O)(=O)N(CCC(=O)O)c2ccccc2)cc1	113%
COC(=O)c1cccc(NC2=C(Cl)C(=O)C(C)=C(C)C2=O)c1	-62% (active)
Cc1cc(C(C)(C)c2cc(C)c(O)c(CN(C)C)c2)cc(CN(C)C)c1O	67.7%
CCN(CC)CCOc1ccc(C(=C(C)c2ccc(Cl)cc2)c2ccc(OCCN(CC)CC)cc2)cc1	-81.6% (active)
C=CCn1c(SCC(=O)NCc2cc(C)c(O)c(C)c2)nc2ccc(Cl)cc2c1=O	91.1%
Cc1ccc2nc3[nH]c(=O)[nH]c(=O)c3c(N)c2c1	88.3%
COc1cc(C2C(C#N)=C(N)Oc3cc(O)ccc32)cc(OC)c1OC (stereo not given)	-16% (active)
COc1cccc(Sc2ccc([N+](=O)[O-])c3no[n+]([O-])c23)c1	69.9%
Clc1ccc(-c2ccc(CNCC3CCNCC3)o2)c(-c2ccccc2)c1	-79.1% (active)
